Source: PubChem BioAssay (EPA / NIEHS)
The source made the active and inactive calls. How the source made its calls: active means hit-call score of the fitted dose curve at least 0.9, where 1 is the maximum; inactive means score below 0.9.

Key:
Details in all cases: mRNA level, 48 h; actives raise or lower the signal
CYP2C9 (gene 1559) = assay: LTEA_HepaRG_CYP2C9: Life Technologies and Expression Analysis (LTEA) Assay for CYP2C9 using HepaRG (AID 2283484)
Method in brief: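 HepaRG, 48 h dosing, 8-pt half-log series, top 100 uM, 0.5% DMSO vehicle. Read-out: CYP2C9 transcript by TaqMan qRT-PCR, housekeeping-normalized (ACTB/GAPDH/POLR2A). Gain or loss fitted vs DMSO baseline.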

CYP2E1 (gene 1571) = assay: LTEA_HepaRG_CYP2E1: Life Technologies and Expression Analysis (LTEA) Assay for CYP2E1 using HepaRG (AID 2283485)
Method in brief: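 CYP2E1 transcript was measured by TaqMan qRT-PCR in human HepaRG cultures after 48 h chemical exposure (top 100 uM, half-log steps, 0.5% DMSO vehicle). Housekeeping-gene normalization; gain or loss fitted relative to DMSO baseline.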

CYP4A11 (gene 1579) = assay: LTEA_HepaRG_CYP4A11: Life Technologies and Expression Analysis (LTEA) Assay for CYP4A11 using HepaRG (AID 2283486)
Method in brief: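 HepaRG, 48 h chem exposure, 8 conc (100 uM top, half-log), 0.5% DMSO vehicle; qRT-PCR readout, housekeeping-gene normalized; bidirectional curve fit vs DMSO baseline.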

[1] = read-out: Cytochrome P450 3A4 (Homo sapiens) (UniProt P08684); assay: LTEA_HepaRG_CYP3A4: Life Technologies and Expression Analysis (LTEA) Assay for CYP3A4 using HepaRG (AID 2283487)
Method in brief: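 Differentiated HepaRG cells, plated 48 h, then dosed 48 h in serum-free induction medium with 0.5% DMSO, 8 half-log concentrations up to 100 uM, duplicate. CYP3A4 mRNA by qRT-PCR, normalized to ACTB/GAPDH/POLR2A; bidirectional fit versus DMSO.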

[2] = read-out: DNA damage-inducible transcript 3 (DDIT3), DDIT3 (gene 1649); assay: LTEA_HepaRG_DDIT3: Life Technologies and Expression Analysis (LTEA) Assay for DNA damage-inducible transcript 3 (DDIT3) using HepaRG (AID 2283488)
Method in brief: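 qRT-PCR readout (Fluidigm TaqMan), housekeeping-normalized to ACTB, GAPDH, POLR2A. HepaRG cells, 48 h exposure, 8-point half-log series from 100 uM in 0.5% DMSO, duplicates. Gain or loss of signal fitted against DMSO baseline.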

[3] = read-out: Pro-epidermal growth factor (Homo sapiens) (UniProt P01133); assay: LTEA_HepaRG_EGF: Life Technologies and Expression Analysis (LTEA) Assay for Epidermal growth factor (EGF) using HepaRG (AID 2283489)
Method in brief: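 HepaRG, 48 h dosing, 100 uM top, half-log x8, 0.5% DMSO. Readout: TaqMan qRT-PCR (Fluidigm array), housekeeping-normalized. Gain or loss of signal fit vs DMSO.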

[4] = read-out: Early growth response protein 1 (EGR1) transcription factor, EGR1 (gene 1958); assay: LTEA_HepaRG_EGR1: Life Technologies and Expression Analysis (LTEA) Assay for Early growth response protein 1 (EGR1) transcription factor using HepaRG (AID 2283490)
Method in brief: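 HepaRG, 48 h exposure, 8-pt half-log series from 100 uM, 0.5% DMSO vehicle; EGR1 transcript by TaqMan qRT-PCR (Fluidigm array), housekeeping-normalized; bidirectional fit relative to DMSO baseline.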

[5] = read-out: Ezrin (EZR), EZR (gene 7430); assay: LTEA_HepaRG_EZR: Life Technologies and Expression Analysis (LTEA) Assay for Ezrin (EZR) using HepaRG (AID 2283491)
Method in brief: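 EZR transcript levels came from Fluidigm qRT-PCR and were normalized to three housekeeping genes after 48 h chemical exposure of HepaRG cells. Dosing used an 8-point half-log series with a 100 uM top concentration in 0.5% DMSO, tested in duplicate; both directions were fitted versus vehicle.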

[6] = read-out: Cytochrome P450 3A7 (Homo sapiens) (UniProt P24462); assay: LTEA_HepaRG_CYP3A7: Life Technologies and Expression Analysis (LTEA) Assay for CYP3A7 using HepaRG (AID 2283492)
Method in brief: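 Human HepaRG liver cells, 48 h post-plating, switched to serum-free induction medium and exposed in duplicate for 48 h. Dosing: 100 uM top, half-log dilutions, 8 points, 0.5% DMSO vehicle. Read-out: CYP3A7 mRNA, gain or loss fitted against DMSO baseline.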

[7] = read-out: Fatty Acid-Binding Protein 1 (FABP1), FABP1 (gene 2168); assay: LTEA_HepaRG_FABP1: Life Technologies and Expression Analysis (LTEA) Assay for Fatty Acid-Binding Protein 1 (FABP1) using HepaRG (AID 2283494)
Method in brief: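 qRT-PCR readout of FABP1 transcript (normalized to three housekeeping genes) after 48 h chemical exposure of HepaRG cells; eight concentrations, half-log steps, max 100 uM, 0.5% DMSO vehicle; gain or loss fitted relative to DMSO baseline.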

[8] = read-out: Cytochrome P450 4A22 (Homo sapiens) (UniProt Q5TCH4); assay: LTEA_HepaRG_CYP4A22: Life Technologies and Expression Analysis (LTEA) Assay for Cytochrome P450 4A22 (CYP4A22) using HepaRG (AID 2283495)
Method in brief: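 Readout is CYP4A22 transcript induction or loss, quantified by qRT-PCR and normalized to ACTB, GAPDH and POLR2A. Human HepaRG cells receive test chemicals for 48 h at eight half-log concentrations from 100 uM in 0.5% DMSO.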

[9] = read-out: Cytochrome P450 7A1 (Homo sapiens) (UniProt P22680); assay: LTEA_HepaRG_CYP7A1: Life Technologies and Expression Analysis (LTEA) Assay for Cytochrome P450 7A1 (CYP7A1) using HepaRG (AID 2283496)
Method in brief: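 Using 0.5% DMSO as vehicle and baseline, chemicals were tested in duplicate over an 8-point range from 100 uM on HepaRG cells for 48 h; qRT-PCR signals were normalised to ACTB, GAPDH and POLR2A.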

[10] = read-out: Glutathione S-Transferase (GSTA2), GSTA2 (gene 2939); assay: LTEA_HepaRG_GSTA2: Life Technologies and Expression Analysis (LTEA) Assay for Glutathione S-Transferase (GSTA2) using HepaRG (AID 2283497)
Method in brief: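 qRT-PCR readout of GSTA2 transcript, normalized to three housekeeping genes, fitted bidirectionally against 0.5% DMSO baseline. Differentiated HepaRG cells received compound for 48 h at 8 concentrations (top 100 uM, half-log steps).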

[11] = read-out: growth arrest and DNA damage 45 (GADD45G), GADD45G (gene 10912); assay: LTEA_HepaRG_GADD45G: Life Technologies and Expression Analysis (LTEA) Assay for growth arrest and DNA damage 45 (GADD45G) using HepaRG (AID 2283499)
Method in brief: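 Gain or loss of GADD45G mRNA, quantified by TaqMan qRT-PCR against three housekeeping genes, is fitted in both directions relative to 0.5% DMSO. Human HepaRG cultures receive test chemical for 48 h at up to 100 uM.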

[12] = read-out: Glutamate-cysteine ligase regulatory (GCLM), GCLM (gene 2730); assay: LTEA_HepaRG_GCLM: Life Technologies and Expression Analysis (LTEA) Assay for Glutamate-cysteine ligase regulatory (GCLM) using HepaRG (AID 2283500)
Method in brief: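 HepaRG, 48 h dosing, 100 uM top, half-log x8, 0.5% DMSO vehicle. Readout: GCLM mRNA by TaqMan qRT-PCR, housekeeping-normalized (ACTB/GAPDH/POLR2A). Curves fit bidirectionally vs DMSO baseline.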

[13] = read-out: Glutathione S-transferase M3 (GSTM3), GSTM3 (gene 2947); assay: LTEA_HepaRG_GSTM3: Life Technologies and Expression Analysis (LTEA) Assay for Glutathione S-transferase M3 (GSTM3) using HepaRG (AID 2283501)
Method in brief: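 HepaRG, plated 48 h, then serum-free induction medium; test chemical 48 h, duplicate; 100 uM top, half-log x8, 0.5% DMSO. Read-out: GSTM3 mRNA (TaqMan qRT-PCR, Fluidigm array). Bidirectional fit vs DMSO.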

[14] = read-out: Heat shock 70 kDa protein 1 (HSPA1A), gene 3303; assay: LTEA_HepaRG_HSPA1A: Life Technologies and Expression Analysis (LTEA) Assay for Heat shock 70 kDa protein 1 (HSPA1A) using HepaRG (AID 2283502)
Method in brief: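 HepaRG, 48 h exposure, 8-pt half-log CRC from 100 uM in 0.5% DMSO, duplicates. Readout: TaqMan qRT-PCR of HSPA1A mRNA, housekeeping-normalized (ACTB/GAPDH/POLR2A). Bidirectional fit vs 0.5% DMSO baseline.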

[15] = read-out: Hypoxia-inducible factor 1-alpha (Homo sapiens) (UniProt Q16665); assay: LTEA_HepaRG_HIF1A: Life Technologies and Expression Analysis (LTEA) Assay for Hypoxia-inducible factor 1 (HIF1A) Trancription factor using HepaRG (AID 2283503)
Method in brief: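 Gain- or loss-of-signal HIF1A mRNA changes are fitted against a DMSO baseline. HepaRG cultures receive eight concentrations, highest 100 uM, for 48 h in serum-free induction medium with 0.5% DMSO.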

CYP3A5 (gene 1577) = assay: LTEA_HepaRG_CYP3A5: Life Technologies and Expression Analysis (LTEA) Assay for CYP3A5 using HepaRG (AID 2283493)
Method in brief: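 qRT-PCR read-out: CYP3A5 transcript in HepaRG lysates, housekeeping-normalized (ACTB/GAPDH/POLR2A), fitted bidirectionally against 0.5% DMSO baseline. Exposure 48 h, eight half-log concentrations up to 100 uM, duplicates.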

[16] = read-out: Glutamate-cysteine ligase catalytic (GCLC), GCLC (gene 2729); assay: LTEA_HepaRG_GCLC: Life Technologies and Expression Analysis (LTEA) Assay for Glutamate-cysteine ligase catalytic (GCLC) using HepaRG (AID 2283498)
Method in brief: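 HepaRG, 48 h exposure, 8-pt half-log series from 100 uM, 0.5% DMSO vehicle; TaqMan qRT-PCR for GCLC mRNA, housekeeping-normalized; bidirectional curve fit vs DMSO baseline.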

Measured: AC50

Chain of Hypoxia-inducible factor 1-alpha (Homo sapiens) (Q16665 whole entry, looked up): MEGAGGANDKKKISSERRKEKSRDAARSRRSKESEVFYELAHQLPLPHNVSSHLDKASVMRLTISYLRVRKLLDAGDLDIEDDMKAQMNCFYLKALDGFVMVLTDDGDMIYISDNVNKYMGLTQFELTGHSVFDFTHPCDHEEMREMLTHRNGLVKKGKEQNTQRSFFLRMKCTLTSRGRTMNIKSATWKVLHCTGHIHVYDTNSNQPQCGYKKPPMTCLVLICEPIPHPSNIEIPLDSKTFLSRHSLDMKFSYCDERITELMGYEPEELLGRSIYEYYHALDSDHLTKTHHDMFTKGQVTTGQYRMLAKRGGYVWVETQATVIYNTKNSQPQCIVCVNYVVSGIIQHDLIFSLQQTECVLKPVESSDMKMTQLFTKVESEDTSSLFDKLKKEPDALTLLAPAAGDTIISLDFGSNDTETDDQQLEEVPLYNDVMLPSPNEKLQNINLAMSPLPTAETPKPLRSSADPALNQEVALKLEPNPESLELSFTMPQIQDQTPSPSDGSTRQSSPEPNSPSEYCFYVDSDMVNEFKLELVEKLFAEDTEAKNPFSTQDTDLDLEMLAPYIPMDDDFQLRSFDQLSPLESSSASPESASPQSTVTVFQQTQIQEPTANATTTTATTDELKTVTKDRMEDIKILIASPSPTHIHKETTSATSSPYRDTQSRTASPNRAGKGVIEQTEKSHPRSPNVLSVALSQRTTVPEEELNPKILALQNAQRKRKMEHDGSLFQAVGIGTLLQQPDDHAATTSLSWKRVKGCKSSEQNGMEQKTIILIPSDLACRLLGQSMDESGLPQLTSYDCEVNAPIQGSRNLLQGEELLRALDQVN
Chain of Cytochrome P450 3A4 (Homo sapiens) (P08684 whole entry, looked up): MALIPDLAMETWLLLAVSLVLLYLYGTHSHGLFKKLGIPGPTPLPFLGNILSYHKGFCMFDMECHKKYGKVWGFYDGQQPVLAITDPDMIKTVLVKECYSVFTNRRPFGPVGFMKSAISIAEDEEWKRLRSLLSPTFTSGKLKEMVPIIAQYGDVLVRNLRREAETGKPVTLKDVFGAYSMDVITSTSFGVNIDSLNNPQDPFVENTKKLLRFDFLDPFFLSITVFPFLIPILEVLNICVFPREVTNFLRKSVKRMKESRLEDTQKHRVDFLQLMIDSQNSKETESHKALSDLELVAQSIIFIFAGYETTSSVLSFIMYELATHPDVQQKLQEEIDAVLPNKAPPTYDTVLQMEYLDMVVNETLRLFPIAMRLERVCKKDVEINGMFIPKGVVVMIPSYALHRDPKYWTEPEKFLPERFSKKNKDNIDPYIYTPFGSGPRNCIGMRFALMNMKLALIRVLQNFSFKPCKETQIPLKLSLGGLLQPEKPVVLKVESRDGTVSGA
Chain of Cytochrome P450 3A7 (Homo sapiens) (P24462 whole entry, looked up): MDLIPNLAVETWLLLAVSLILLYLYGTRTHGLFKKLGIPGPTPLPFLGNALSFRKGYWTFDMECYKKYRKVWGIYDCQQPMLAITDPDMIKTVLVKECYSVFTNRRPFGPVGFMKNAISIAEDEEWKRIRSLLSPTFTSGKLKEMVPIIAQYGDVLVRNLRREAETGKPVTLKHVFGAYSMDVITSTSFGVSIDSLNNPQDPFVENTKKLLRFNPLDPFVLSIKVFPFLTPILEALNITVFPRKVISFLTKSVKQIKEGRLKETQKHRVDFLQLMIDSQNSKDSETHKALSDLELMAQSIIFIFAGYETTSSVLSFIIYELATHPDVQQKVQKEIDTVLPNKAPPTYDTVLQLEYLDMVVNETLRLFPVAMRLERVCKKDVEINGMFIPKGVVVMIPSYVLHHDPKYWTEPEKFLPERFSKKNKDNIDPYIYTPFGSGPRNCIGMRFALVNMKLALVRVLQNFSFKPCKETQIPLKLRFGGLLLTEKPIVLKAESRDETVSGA

O=C(c1ccc(O)cc1O)c1ccc(O)cc1O
inactive: CYP2C9 (gene 1559) | CYP2E1 (gene 1571) | CYP4A11 (gene 1579) | [1] | [2] | [3] | [4] | [5] | [6] | [7] | [8] | [9] | [10] | [11] | [12] | [13] | [14] | [15]

CCCN(CCC)C(=O)SCC
inactive: CYP2C9 (gene 1559) | CYP2E1 (gene 1571) | CYP4A11 (gene 1579) | [1] | [2] | [3] | [4] | [5] | [6] | CYP3A5 (gene 1577) | [7] | [8] | [9] | [10] | [16] | [11] | [12] | [13] | [14] | [15]

CN(C)C(=O)Nc1ccc(Cl)c(Cl)c1
active: CYP2E1 (gene 1571) 63 µM | [7] 50 µM | [9] 6.86 µM | [10] 50 µM | [16] 35.8 µM | [12] 50 µM
inactive: CYP2C9 (gene 1559) | CYP4A11 (gene 1579) | [1] | [2] | [3] | [4] | [5] | [6] | [8] | [11] | [13] | [14] | [15]
